Reference: PubChem BioAssay (EPA / NIEHS)
Several values for one entry are separate records, joined by “and”; a condition that tells them apart may be missing. Equal entries are not always repeated. Activity calls are given as the source filed them. The calls were made as follows: active = hit-call score of the fitted dose curve at least 0.9, where 1 is the maximum; inactive = score below 0.9.

Read-out: Interferon-inducible T-cell alpha chemoattractant (ITAC), CXCL11 (gene 6373)
Test: BSK_hDFCGF_ITAC: BioMAP Diversity Plus: hDFCGF Assay for Interferon-inducible T-cell alpha chemoattractant (ITAC) Biomarker Activity (AID 2284251)
Conditions: primary human foreskin fibroblasts
Method: BSK_hDFCGF is a cell-based, multiplexed-readout assay that uses foreskin fibroblast, a human skin primary cell, with measurements taken at 24 hours after chemical dosing in a 96-well plate.BSK_hDFCGF_ITAC is an assay component measured in the BSK_hDFCGF assay. It measures I-TAC antibody related to regulation of gene expression using ELISA technology.Data from the assay component BSK_hDFCGF_ITAC was analyzed at the endpoint, BSK_hDFCGF_ITAC, in the positive analysis fitting direction relative to DMSO as the negative control and baseline of activity. Using a type of binding reporter, gain or loss-of-signal activity can be used to understand protein changes. To generalize the intended target to other relatable targets, this assay endpoint is annotated to the 'cytokine' intended target family, where the subfamily is 'chemotactic factor'.
The levels of cell surface (or secreted, indicated by the prefix "s") biomarker endpoints were measured by ELISA. Overt cytotoxicity to cells in confluent adherent cultures (all systems other than the BT system) was assessed by measuring total protein levels using sulforhodamine B (SRB) staining in parallel cultures at the time of biomarker measurements, indicated as SRB endpoints. For proliferation assays for adherent cell types, individual cell types are cultured at sub-confluence and relative cell numbers quantified by SRB staining at time points optimized for each system (48 h: 3C and CASM3C systems; 72 h: BT and HDF3CGF systems; 96 h: SAg system). SRB was performed by staining cells with 0.1% SRB after fixation with 10% TCA and reading wells at 560 nm.Viability and proliferation of PBMC (T cells) was quantified by Alamar Blue reduction for the SAg and BT systems. For PBMC viability (referred to as PBMC Cytotoxicity within the assay endpoint names), cells were plated (75,000/well in a 96-well plate) and then chemical samples added for 1 h before addition of activators, SEB and TSST-1 (20 ng/mL final concentration each). Cells were incubated for 90 h. Then, Alamar Blue (20 uL/well) (Invitrogen, Cat DAL1100) was added for 6 h, and the plates were read with a fluorescence microplate reader at 546/580 nm (excitation/emission). For PBMC proliferation, cells were plated and activated as above but incubated for only 16 h prior to addition of Alamar Blue. Plates were read after 6 h.

| Compound | outcome | AC50 |
| --- | --- | --- |
| FC(F)(F)C(F)(C(F)(F)F)C(F)(F)C(F)(F)CC1CO1 (stereo not given) | inactive |  |
| O=C(O)C(F)(F)C(F)(F)C(=O)O | inactive |  |
| O=C(O)C(F)(F)OC(F)(F)C(F)(F)OC(F)(F)C(=O)O | inactive |  |
| NC(=O)C(F)(F)C(F)(F)F | inactive |  |
| O=C(O)C(F)(OC(F)(F)C(F)(F)C(F)(F)F)C(F)(F)F (stereo not given) | inactive |  |
| COP(=O)(CCC(=O)NCO)OC | inactive |  |
| OCC(F)(F)OC(F)(F)C(F)(F)OC(F)(F)C(F)(F)OC(F)(F)CO |  | 23 µM (active) and 22.1 µM (active) |
| O=C(O)C=CC(F)(C(F)(F)F)C(F)(F)F | inactive |  |
| OCC(F)(F)OC(F)(F)C(F)(F)OC(F)(F)CO | inactive |  |
| COC(=O)C(F)(F)C(F)(F)OC(F)(C(F)(F)F)C(F)(F)OC(F)=C(F)F (stereo not given) |  | 4.67 µM (active) and 5.4 µM (active) |
| CC(O)C(F)(F)C(F)(F)F (stereo not given) | inactive |  |
| C=CC(=O)OCC(F)(F)C(F)F |  | 12.7 µM (active) and 18.4 µM (active) |
| OCC(F)(F)OC(F)(F)C(F)(F)OC(F)(F)C(F)(F)OC(F)(F)F | inactive |  |
| O=C(O)C(F)(F)OC(F)(F)C(F)(F)OC(F)(F)F | inactive |  |
| O=S(=O)(F)C(F)(F)C(F)(F)C(F)(F)C(F)(F)C(F)(F)C(F)(F)C(F)(F)C(F)(F)F | inactive |  |
